Source: the supplement of paper PMC10646978
± gives the standard deviation.

How the values were obtained:
Conditions in all cases: modulator concentration 10 µM
[1] = test system: RAW-Dual (murine macrophage reporter line); test: NF-kB reporter (SEAP) activity fold change vs agonist alone; higher = enhanced NF-kB activity
Method in brief: (§1)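 In 384-well plates holding 50 000 RAW-Dual murine macrophage reporter cells per well, compound at 10 μM final was pre-incubated for 1 hour at 37 °C, after which a PRR agonist was added overnight. Supernatant SEAP read with QUANTI-Blue at 620 nm absorbance reported NF-κB, and Lucia luciferase read with QUANTI-Luc luminescence reported IRF. Fold change values come from dividing each reporter signal by the mean of agonist-only control wells on the same plate, averaged over replicate plates with propagated errors.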

[2] = test system: RAW-Dual (murine macrophage reporter line); test: IRF reporter (Lucia luciferase) activity fold change vs agonist alone; higher = enhanced IRF activity
Method in brief: as §1

[3] = test system: RAW-Dual (murine macrophage reporter line); test: viability score (confluency relative to resting cells, overnight) (fraction); higher = more viable, active = viable (0.7 or more)
Method in brief: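 A compound met the cutoff when both of two confluency masks exceeded 70% of resting cells. Those masks were made with IncuCyte software from IncuCyte images of RAW-Dual macrophages treated overnight at 10 μM final. This is the basis of the viability score, which is confluency relative to resting cells.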

[4] = agonist: CpG ODN 1826 0.5 ug/mL

Compound: Cc1cc2nc3sc(=Cc4ccccc4OCc4ccc(Cl)cc4Cl)c(=O)n3c2cc1C
- NF-kB reporter [1, 4]: 0.975 ± 0.088
- NF-kB reporter ([1]; agonist: LPS 0.1 ug/mL): 1.07 ± 0.069
- NF-kB reporter ([1]; agonist: MPLA […]): 0.962 ± 0.072
- IRF reporter ([2]; agonist: 3'3'-cGAMP 10 ug/mL): 0.99 ± 0.034
- IRF reporter ([2]; agonist: LPS 0.1 ug/mL): 1.47 ± 0.18
- IRF reporter ([2]; agonist: MPLA […]): 1.14 ± 0.12
- viability score [3]: 0.999 (active)

Compound: CCN(CC)CCOC(=O)C(c1ccccc1)c1ccccc1 [Prestw-75]
- NF-kB reporter [1, 4]: 0.712 ± 0.11
- NF-kB reporter ([1]; agonist: LPS 0.1 ug/mL): 1.14 ± 0.14
- NF-kB reporter ([1]; agonist: MPLA […]): 1.91 ± 0.9
- IRF reporter ([2]; agonist: 3'3'-cGAMP 10 ug/mL): 1.2 ± 0.038
- IRF reporter ([2]; agonist: LPS 0.1 ug/mL): 0.922 ± 0.09
- IRF reporter ([2]; agonist: MPLA […]): 1.09 ± 0.12
- viability score [3]: 0.91 (active)

Compound: O=C(NCC1CCN(C(=O)c2ccncc2)CC1)c1ccc(Oc2ccccc2)cc1
- NF-kB reporter [1, 4]: 0.988 ± 0.058
- NF-kB reporter ([1]; agonist: LPS 0.1 ug/mL): 0.954 ± 0.096
- NF-kB reporter ([1]; agonist: MPLA […]): 0.893 ± 0.026
- IRF reporter ([2]; agonist: 3'3'-cGAMP 10 ug/mL): 0.873 ± 0.066
- IRF reporter ([2]; agonist: LPS 0.1 ug/mL): 0.882 ± 0.057
- IRF reporter ([2]; agonist: MPLA […]): 0.932 ± 0.12
- viability score [3]: 0.997 (active)

Compound: COC(=O)C1=C(C)N(Cc2ccccc2)C(=O)C1
- NF-kB reporter [1, 4]: 1.06 ± 0.17
- NF-kB reporter ([1]; agonist: LPS 0.1 ug/mL): 1.1 ± 0.14
- NF-kB reporter ([1]; agonist: MPLA […]): 0.984 ± 0.18
- IRF reporter ([2]; agonist: 3'3'-cGAMP 10 ug/mL): 0.96 ± 0.039
- IRF reporter ([2]; agonist: LPS 0.1 ug/mL): 1.32 ± 0.15
- IRF reporter ([2]; agonist: MPLA […]): 1.42 ± 0.3
- viability score [3]: 0.623 (inactive)

Compound: NC(=O)OCC(COC(N)=O)c1ccccc1
- NF-kB reporter [1, 4]: 1.06 ± 0.079
- NF-kB reporter ([1]; agonist: LPS 0.1 ug/mL): 1.02 ± 0.05
- NF-kB reporter ([1]; agonist: MPLA […]): 1.04 ± 0.095
- IRF reporter ([2]; agonist: 3'3'-cGAMP 10 ug/mL): 1.16 ± 0.26
- IRF reporter ([2]; agonist: LPS 0.1 ug/mL): 0.945 ± 0.062
- IRF reporter ([2]; agonist: MPLA […]): 0.94 ± 0.11
- viability score [3]: 1 (active)

Compound: Cc1nc(Nc2ncc(C(=O)Nc3c(C)cccc3Cl)s2)cc(N2CCN(CCO)CC2)n1.O
- NF-kB reporter [1, 4]: 1.55 ± 0.37
- NF-kB reporter ([1]; agonist: LPS 0.1 ug/mL): 0.307 ± 0.025
- NF-kB reporter ([1]; agonist: MPLA […]): 0.644 ± 0.041
- IRF reporter ([2]; agonist: 3'3'-cGAMP 10 ug/mL): 0.0905 ± 0.0031
- IRF reporter ([2]; agonist: LPS 0.1 ug/mL): 0.536 ± 0.063
- IRF reporter ([2]; agonist: MPLA […]): 0.656 ± 0.081
- viability score [3]: 0.492 (inactive)

Compound: Cc1cccc(CCC(=O)N2CCCC(Oc3ccnc(C)n3)C2)c1 (stereo not given)
- NF-kB reporter [1, 4]: 1.02 ± 0.09
- NF-kB reporter ([1]; agonist: LPS 0.1 ug/mL): 1.14 ± 0.11
- NF-kB reporter ([1]; agonist: MPLA […]): 1.06 ± 0.15
- IRF reporter ([2]; agonist: 3'3'-cGAMP 10 ug/mL): 0.731 ± 0.057
- IRF reporter ([2]; agonist: LPS 0.1 ug/mL): 1.19 ± 0.085
- IRF reporter ([2]; agonist: MPLA […]): 1.16 ± 0.24
- viability score [3]: 0.963 (active)

Compound: CC(=O)Nc1ccc(NC(=O)COc2ccc(Br)c(C)c2)cc1
- NF-kB reporter [1, 4]: 0.902 ± 0.15
- NF-kB reporter ([1]; agonist: LPS 0.1 ug/mL): 1.09 ± 0.097
- NF-kB reporter ([1]; agonist: MPLA […]): 0.95 ± 0.087
- IRF reporter ([2]; agonist: 3'3'-cGAMP 10 ug/mL): 0.997 ± 0.026
- IRF reporter ([2]; agonist: LPS 0.1 ug/mL): 1.27 ± 0.36
- IRF reporter ([2]; agonist: MPLA […]): 1.22 ± 0.17
- viability score [3]: 1.01 (active)

Compound: COCCN1CCC(NC(=O)c2cnc3ccccc3n2)CC1
- NF-kB reporter [1, 4]: 0.441 ± 0.024
- NF-kB reporter ([1]; agonist: LPS 0.1 ug/mL): 1.02 ± 0.085
- NF-kB reporter ([1]; agonist: MPLA […]): 1.35 ± 0.072
- IRF reporter ([2]; agonist: 3'3'-cGAMP 10 ug/mL): 0.951 ± 0.05
- IRF reporter ([2]; agonist: LPS 0.1 ug/mL): 1.14 ± 0.25
- IRF reporter ([2]; agonist: MPLA […]): 1.2 ± 0.48
- viability score [3]: 0.935 (active)

Compound: CN1C(C(=O)Nc2ccccn2)=C(O)c2ccccc2S1(=O)=O
- NF-kB reporter [1, 4]: 0.654 ± 0.063
- NF-kB reporter ([1]; agonist: LPS 0.1 ug/mL): 0.901 ± 0.047
- NF-kB reporter ([1]; agonist: MPLA […]): 1.11 ± 0.097
- IRF reporter ([2]; agonist: 3'3'-cGAMP 10 ug/mL): 0.943 ± 0.056
- IRF reporter ([2]; agonist: LPS 0.1 ug/mL): 1.25 ± 0.077
- IRF reporter ([2]; agonist: MPLA […]): 1.35 ± 0.11
- viability score [3]: 1.02 (active)
